Assay outcomes (PubChem)
ClpP mod = qHTS Assay for Activators of ClpP; Potency, µM (doses to about 57.5 µM), inactives show at the highest dose activity change, negative = active; ATP-dependent Clp protease proteolytic subunit (Bacillus subtilis (strain 168)), P80244; purified B. subtilis ClpP, FRET peptide cleavage, 20 min; 1.9% of 340,000 active; active means well fitted falling curve with a large enough effect; inconclusive means small, poorly fitted or top-dose-only effect; inactive means no such curve, though single readings can be large or run the other way; further: potency means the concentration at half of the fitted maximal effect; the source files actives as falling curves though it sought activators and does not explain the sign; nearly all actives have a fitted effect of over 65% in size
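ClpP 10 microg/mL final, pH 8 Tris/KCl buffer with BSA, glycerol, Tween-20; compound pinned in; FRET-FV substrate; RT 20 min; Ex320/Em430; ΔFRET vs ADEP 5.8 microM, DMSO, no enzyme.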
Akt phos inh = Akt phosphorylation inhibition; Neuro2A IGF-stimulated pAkt S473 HTRF, 20 min; stronger effect = lower value; 0.32% of 360,000 active; AID 651550; activity change, % for hits at 50 µM; in the data active means activity change below about -80%; inconclusive means mostly about -51% to -80%; further: on the % scale 0 is the no-effect control and ±100 the full control effect
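Neuro2A cells (4,500/well, DMEM with 0.5% FBS) were treated with compound at a single 50 µM final concentration, stimulated with 6 nM IGF for 20 min at 37 °C, and lysed. Phospho-Akt Ser473 was read by HTRF as 665/615 ratio ×10^4.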
gsp antagonist = antagonizes gsp, the McCune-Albright syndrome mutation; gsp-mutant cells, cAMP HTRF, 30 min; 0.4% of 340,000 active; Potency, µM (doses to about 76.9 µM), for inactives: at the top dose activity change, negative = inhibition, actives largely listed as inhibitors; calls by dose curve; cell line not stated here;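 further: intracellular cAMP measured with PDE inhibitor Ro 20-1724 present during compound exposure; potency means the concentration at half of the fitted maximal effect; on the % scale 0 is the no-effect control and ±100 the full control effect; nearly all actives have a fitted effect of over 65% in size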
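Cells, 2000/well, grown 16–24 h in DMEM 10% FBS with 0.5 mg/ml G418, then compounds plus […] (300 uM addition stock), 30 min at 37C. cAMP read by HTRF (cAMP-d2 and anti-cAMP antibody-K in lysis buffer) after 30 min RT.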
gsp agonist = agonists of gsp mutant (McCune-Albright syndrome) | gsp mutant cells, cAMP HTRF, 30 min | Potency, µM (highest dose often 76.9 µM), inactives show at the top dose activation (cAMP increase), hits mostly activators | 0.13% of 340,000 active | AID 624287; active means well fitted activation curve with a large enough effect; inconclusive means small, poorly fitted or top-dose-only effect, or another doubt; inactive means no such curve, though single readings can be large or run the other way; cell line not stated here;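 further: phosphodiesterase inhibitor Ro 20-1724 added with compounds to block cAMP breakdown; potency means the concentration at half of the fitted maximal effect; nearly all actives have a fitted effect of over 60% in size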
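Cells stably selected in G418 were plated at 2000/well, grown 16-24 hr, then given compounds in DMSO with the PDE inhibitor […] (300 uM solution added) for 30 min at 37C; cAMP was read by HTRF.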
RXFP1 agonist = agonists of human relaxin receptor RXFP1 | AID 2676 | Q9HBX9 | Potency, µM (top dose mostly 57.5 µM), without a hit: at the highest dose activation, hits mostly activators | 0.3% of 370,000 active | HEK293T-RXFP1 cAMP TR-FRET, 30 min; response scale: percent of porcine relaxin response, buffer zero; further: potency means the concentration at half of the fitted maximal effect; on the % scale 0 is the no-effect control and ±100 the full control effect; nearly all actives have a fitted effect of over 60% in size
Target sequence (Q9HBX9 whole entry, looked up): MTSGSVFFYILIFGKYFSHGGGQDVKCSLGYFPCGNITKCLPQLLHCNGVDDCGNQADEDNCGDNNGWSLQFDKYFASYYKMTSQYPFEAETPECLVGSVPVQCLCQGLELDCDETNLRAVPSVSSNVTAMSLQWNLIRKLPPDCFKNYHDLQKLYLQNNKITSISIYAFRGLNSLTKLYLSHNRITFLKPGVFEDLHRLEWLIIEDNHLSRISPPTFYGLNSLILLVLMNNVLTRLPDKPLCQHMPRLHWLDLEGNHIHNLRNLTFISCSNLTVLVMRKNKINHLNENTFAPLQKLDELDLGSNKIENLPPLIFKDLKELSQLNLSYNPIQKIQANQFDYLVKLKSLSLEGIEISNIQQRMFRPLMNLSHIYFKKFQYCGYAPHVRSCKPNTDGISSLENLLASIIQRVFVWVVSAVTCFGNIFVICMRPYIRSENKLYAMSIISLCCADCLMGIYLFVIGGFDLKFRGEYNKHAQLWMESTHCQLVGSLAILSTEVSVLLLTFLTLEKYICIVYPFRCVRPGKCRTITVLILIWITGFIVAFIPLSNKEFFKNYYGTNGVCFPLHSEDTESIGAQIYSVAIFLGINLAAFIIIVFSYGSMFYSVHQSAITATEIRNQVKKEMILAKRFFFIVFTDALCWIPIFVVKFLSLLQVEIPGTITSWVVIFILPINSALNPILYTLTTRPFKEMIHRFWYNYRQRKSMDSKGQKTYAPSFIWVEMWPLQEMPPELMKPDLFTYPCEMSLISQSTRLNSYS
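HEK293 cells stably expressing RXFP1, treated 30 min at 37C with compounds plus PDE4 inhibitor Ro 20174; cAMP measured by HTRF TR-FRET. Normalized to buffer and 29 nM porcine relaxin; EC50 by Hill fit.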
RXFP1 antag = RXFP1 (human) relaxin receptor antagonism; Q9HBX9; HEK293-RXFP1, relaxin-stimulated cAMP HTRF, 30 min; stronger effect = lower value; activity change, negative = inhibition, % at 57.5 µM; 0.59% of 350,000 active; AID 1259400;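 active means activity change of -60% or lower, but not beyond a set lower limit; inconclusive means change between -60% and -40%, or beyond the set limit; inactive means change above -40%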; further: on the % scale 0 is the no-effect control and ±100 the full control effect
ClpP validation = Bacillus subtilis ClpP inhibition, validated hit. shares compounds with ClpP mod. 40% of 470 active. purified B. subtilis ClpP, FRET-FV substrate cleavage, 20 min. Potency, µM (top dose mostly 57.5 µM), without a hit: at the top dose activity change, negative = inhibition, hits mostly inhibitors. AID 743245; further: potency means the concentration at half of the fitted maximal effect; on the % scale 0 is the no-effect control and ±100 the full control effect; nearly all actives have a fitted effect of over 70% in size
The depositor's hits bear a star; i = inactive; ? = inconclusive; . = not tested or not shown; [ ] = another dose, or the depositor's remark. The list is a sample of the results. Unless noted, the call rests on the fitted dose curve; in most records, active means well fitted curve in the direction sought with a large enough effect; inconclusive means small, poorly fitted or top-dose-only effect, or another doubt; inactive means no such curve, though single readings can be large; an effect the other way counts as inactive or inconclusive.

SMILES | ClpP mod | Akt phos inh | gsp antagonist | gsp agonist | RXFP1 agonist | RXFP1 antag | ClpP validation
CCOc1ccccc1NC(=O)c1cc2ccccc2o1 | 53% | i | . | 3% | . | -4 | -14%
NS(=O)(=O)c1ccc(CCNC(=O)CCc2nc3sc4c(c3c(=O)[nH]2)CCCC4)cc1 | -9% | i | 2% | -29% | 2% | 2 | .
CN(C)S(=O)(=O)c1cc(NC(=O)c2cc(=O)[nH]c3ccccc23)ccc1Cl | . | . | . | . | -1% | . | .
C=CC[C@H](c1ccc(F)cc1)N(CC(C)C)S(=O)(=O)C=C | 2% | . | . | . | . | . | .
CCc1[nH]c(=O)c(C#N)c2c1CSC(C)(C)C2 | ? | i | 7% | 20% | 0% | -2 | .
O=C(Nc1ccc(F)cc1)c1sc2cc(C(F)(F)F)cnc2c1-c1cccs1 | 63% | i | -16%[15.4 µM] | -13% | 0% | -13 | -14%
CCN1CCN(c2cc(C)c3cc(NC(=S)N(C)Cc4ccccc4)ccc3n2)CC1 | 34% | i | 19% | ? | 0% | -5 | 16%
